We go through three compounds from PubChem BioAssay (Tox21).

Unmarked numbers belong to inactive results. Inconclusive results are not listed. The source made the active and inactive calls. Unless noted, calls follow the shape of the dose curve; as a rule, active = well fitted curve in the direction sought with a large enough effect in the repeat runs; inconclusive = weak or mixed curves; inactive = no such curve, though single readings can be large; an effect the other way counts as inactive or inconclusive.

Assay [1] in a line: qHTS assay to identify small molecule antagonists of the estrogen related receptor (ERR) signaling pathway - cell viability counter screen (AID 1224818).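 Also: series mostly up to about 46 µM; viability measured after 17.5 h of compound exposure; % is scaled to controls: 0 for no effect and ±100 for the full control effect.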 In outline: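 Cytotoxicity check run alongside the ERR antagonist screen: cells exposed to test compounds 17.5 h at 37 C, viability taken as CellTiter-Fluor fluorescence intensity.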
A short description of assay [2]: qHTS assay to identify small molecule agonists of the estrogen related receptor (ERR) signaling pathway (AID 1224820). Also: % is scaled to controls: 0 for no effect and ±100 for the full control effect. The procedure, abridged: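 An ERR cell line provided by NTP was seeded at 2,000 cells per well and allowed to settle for 6 h before compounds in DMSO were added. After 18 h at 37 C, luciferase activity was measured by One-Glo luminescence.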
The subject of assay [3] is estrogen-related receptor alpha (ERRalpha) with PGC-1alpha coactivator, human. The assay is described as follows: qHTS assay to identify small molecule antagonists of the estrogen related receptor signaling pathway with the pleiotropic PPARgamma coactivator (PGC) (AID 1224821; calls by dose curve;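 also: series mostly up to about 46 µM; % is scaled to controls: 0 for no effect and ±100 for the full control effect; lower luminescence signal means antagonism of PGC/ERR signalling; nearly all actives have a fitted effect of over 50% in size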). In outline: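 A PGC/ERR cell line supplied by NTP is seeded, allowed 6 h at 37 C, and treated with test compounds in DMSO for 18 h. Signal is then measured as luciferase luminescence using One-Glo.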

A short description of assay [4]: qHTS assay to identify small molecule antagonists of the estrogen related receptor signaling pathway with the pleiotropic PPARgamma coactivator (PGC) cell viability counter screen (AID 1224822;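 also: series mostly up to about 46 µM; viability read after 17.5 h compound exposure; % is scaled to controls: 0 for no effect and ±100 for the full control effect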). In outline:
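Viable cell signal (CellTiter-Fluor, 30 min, 37 C/5% CO2) was measured in PGC/ERR cells after a 17.5 h compound incubation.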

The nature of assay [5]: qHTS assay to identify small molecule agonists of the estrogen related receptor signaling pathway with the pleiotropic PPARgamma coactivator (PGC) (AID 1224823). Also: % is scaled to controls: 0 for no effect and ±100 for the full control effect. In outline: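 Compounds dissolved in DMSO are added by pin tool to PGC/ERR cells that have settled for 6 h, and incubation continues 18 h at 37 C. Reporter output is measured as One-Glo luminescence.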
The nature of assay [6]: qHTS assay for small molecules that induce genotoxicity in human embryonic kidney cells expressing luciferase-tagged ATAD5 (AID 651632). Also: % is scaled to controls: 0 for no effect and ±100 for the full control effect; nearly all actives have a fitted effect of over 15% in size. In outline:
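Test compounds were delivered by pin tool onto HEK293T reporter cells (2,000/well) expressing ATAD5 fused to luciferase. After 16 hr at 37C, 5% CO2, Amplite was added for 30 min at room temperature and luminescence was measured.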

Assay [7] can be described thus: qHTS assay for small molecule agonists of the p53 signaling pathway - cell viability (AID 651633; calls by dose curve;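 also: p53RE-bla HCT reporter cells with a stable beta-lactamase p53 reporter; series mostly up to about 83 µM; % is scaled to controls: 0 for no effect and ±100 for the full control effect; nearly all actives have a fitted effect of over 30% in size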). In outline: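 Viability counter-read: CellTiter-Glo luminescence (30 min, room temperature) in the same p53RE-bla plates. These plates had been exposed to compounds for 16 h at 37 C.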
Assay [8] in a line: qHTS assay to test for compound auto fluorescence at 590 nm (red) in HepG2 cells (AID 720674). Also: % is scaled to controls: 0 for no effect and ±100 for the full control effect. In outline:
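We screened compounds on adherent HepG2 cells, incubating them for an hour at 37 C in 5% CO2 before reading emission at 590 nm under 540 nm excitation; values reflect equivalence to Rose Bengal sodium fluorescence.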

Assay [9] can be described thus: qHTS assay to test for compound auto fluorescence at 535 nm (green) in HepG2 cells (AID 720675). Also: % is scaled to controls: 0 for no effect and ±100 for the full control effect.
Assay [10] can be described thus: qHTS assay to test for compound auto fluorescence at 460 nm (blue) in HEK293 cells (AID 720678). Also: % is scaled to controls: 0 for no effect and ±100 for the full control effect. The procedure, abridged: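 Blue read-out at excitation 405 nm and emission 460 nm follows overnight compound exposure of HEK293 cells at 37C in 5% CO2. Activity is given as auto fluorescence equivalency to triamterene.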
Assay [11] is described as follows: qHTS assay to test for compound auto fluorescence at 590 nm (red) in HEK293 cells (AID 720679). Also: % is scaled to controls: 0 for no effect and ±100 for the full control effect. The procedure, abridged: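 Red channel, Ex/Em 540/590nm; signal expressed as equivalency to Rose Bengal sodium. HEK293, 2,000 cells/well, 10% dialyzed FBS; 23 nL compound pinned after 4-5 hr attachment; overnight 37C/5% CO2 before reading.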
Assay [12] in a line: qHTS assay to test for compound auto fluorescence at 535 nm (green) in HEK293 cells (AID 720680). Also: % is scaled to controls: 0 for no effect and ±100 for the full control effect.
A short description of assay [13]: qHTS assay to test for compound auto fluorescence at 460 nm (blue) in HEK293 cell free culture (AID 720681). Also: % is scaled to controls: 0 for no effect and ±100 for the full control effect. In outline:
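Blue fluorescence (Ex 405/Em 460 nm, triamterene-equivalent) was read immediately after pin transfer of compound or DMSO into medium (DMEM, 10% FBS) without cells.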

Assay [14] in a line: qHTS assay to test for compound auto fluorescence at 590 nm (red) in HEK293 cell free culture (AID 720683). Also: % is scaled to controls: 0 for no effect and ±100 for the full control effect. In outline: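 Red-channel autofluorescence of compounds in culture medium (DMEM, 10% FBS), no cells, measured at 540/590 nm. Rose Bengal sodium is the reference fluorophore for equivalence.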
The nature of assay [15]: qHTS assay to test for compound auto fluorescence at 590 nm (red) in HepG2 cell free culture (AID 720684). Also: % is scaled to controls: 0 for no effect and ±100 for the full control effect. In outline:
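Cell-free; medium MEM + 10% FBS; compound or DMSO added by pintool; read Ex 540/Em 590 nm; Rose Bengal sodium as red reference fluorophore.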

Assay [16] in a line: qHTS assay to test for compound auto fluorescence at 460 nm (blue) in HepG2 cell free culture (AID 720685). Also: % is scaled to controls: 0 for no effect and ±100 for the full control effect. In outline: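 Cell-free plates of MEM plus 10% FBS received 23 nL compound or DMSO vehicle; blue-channel (405/460 nm) intensity scored against triamterene as reference fluorophore.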
A short description of assay [17]: qHTS assay to test for compound auto fluorescence at 535 nm (green) in HepG2 cell free culture (AID 720686). Also: % is scaled to controls: 0 for no effect and ±100 for the full control effect.
Assay [18] can be described thus: qHTS assay to test for compound auto fluorescence at 460 nm (blue) in HepG2 cells (AID 720687). Also: % is scaled to controls: 0 for no effect and ±100 for the full control effect. In outline: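 Blue-channel autofluorescence (Ex/Em 405/460 nm, triamterene-equivalent) was measured after 1 hr compound exposure at 37 C, 5% CO2. Cells were HepG2, plated overnight at 37 C in MEM plus 10% FBS.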
The nature of assay [19]: qHTS assay to identify small molecule antagonists of the glucocorticoid receptor (GR) signaling pathway - cell viability counter screen (AID 720693). Also: % is scaled to controls: 0 for no effect and ±100 for the full control effect; nearly all actives have a fitted effect of over 55% in size.
Assay [20] in a line: qHTS assay for identifying genotoxic compounds that show differential cytotoxicity against isogenic chicken DT40 cell lines with known DNA damage response pathways - wild type cell line (AID 743012). Also: % is scaled to controls: 0 for no effect and ±100 for the full control effect; nearly all actives have a fitted effect of over 60% in size. The procedure, abridged: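 300 wt DT40 cells/well; cpd (DMSO) pintool-transferred after ~0.5 h at 37 C/5% CO2; 40 h incubation; CellTiter-Glo added, 30 min RT; luminescence read.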

A short description of assay [21]: qHTS assay for identifying genotoxic compounds that show differential cytotoxicity against isogenic chicken DT40 cell lines with known DNA damage response pathways - Rev3 mutant cell line (AID 743014). Also: % is scaled to controls: 0 for no effect and ±100 for the full control effect; nearly all actives have a fitted effect of over 55% in size.
The nature of assay [22]: qHTS assay for identifying genotoxic compounds that show differential cytotoxicity against isogenic chicken DT40 cell lines with known DNA damage response pathways - Rad54/Ku70 mutant cell line (AID 743015). Also: % is scaled to controls: 0 for no effect and ±100 for the full control effect; nearly all actives have a fitted effect of over 60% in size.
Assay [23] in a line: qHTS assay to identify small molecule antagonists of the androgen receptor (AR) signaling pathway - cell viability counter screen (AID 743033; also: % is scaled to controls: 0 for no effect and ±100 for the full control effect; nearly all actives have a fitted effect of over 45% in size).
The nature of assay [24]: qHTS assay to identify small molecule antagonists of the androgen receptor (AR) signaling pathway using the MDA cell line - cell viability counter screen (AID 743041; also: % is scaled to controls: 0 for no effect and ±100 for the full control effect; nearly all actives have a fitted effect of over 45% in size). In outline:
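Viability read by CellTiter-Fluor fluorescence in the same wells as the antagonist screen, added after 15.5 h of a 16 h, 37C exposure. Human breast carcinoma MDA-kb2 AR-luc cells, compounds co-dosed with agonist R1881.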

Assay [25] is described as follows: qHTS assay to identify small molecule antagonists of the thyroid receptor (TR) signaling pathway - cell viability counter screen (AID 743064). Also: % is scaled to controls: 0 for no effect and ±100 for the full control effect; nearly all actives have a fitted effect of over 50% in size. The procedure, abridged: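 In-well cytotoxicity read by CellTiter-Fluor (30 min, 37 C) following 23.5 h exposure of GH3 cells bearing a TRE-luciferase sensor. Compounds were added alongside 1 nM (final) T3 to drive TR transactivation.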

Assay [26] relates to thyroid hormone receptor (rat, GH3 cells). The assay is described as follows: qHTS assay to identify small molecule agonists of the thyroid receptor (TR) signaling pathway (AID 743066; calls by dose curve; also: % is scaled to controls: 0 for no effect and ±100 for the full control effect).
Assay [27] addresses Estrogen receptor (Homo sapiens) (UniProt P03372). The experiment in a line: qHTS assay to identify small molecule antagonists of the estrogen receptor alpha (ER-alpha) signaling pathway (AID 743069; active = well fitted curve in the direction sought with a large enough effect in the signal ratio in the repeat runs, not every such curve was filed as active; the % refers to the signal ratio; also: % is scaled to controls: 0 for no effect and ±100 for the full control effect). In outline: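 Antagonist mode: compounds in DMSO were co-added with 17beta-estradiol to ER-alpha-bla HEK293 cells (2% charcoal-stripped serum) and left 18 h at 37C. Reporter inhibition was measured as FRET fluorescence after 2 h LiveBLAzer substrate at room temperature.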

Assay [28] can be described thus: qHTS assay to identify small molecule antagonists of the estrogen receptor alpha (ER-alpha) signaling pathway - cell viability counter screen (AID 743074; calls by dose curve;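 also: HEK293 cells carrying ER-alpha-UAS-bla reporter stimulated with 17beta-estradiol; % is scaled to controls: 0 for no effect and ±100 for the full control effect; nearly all actives have a fitted effect of over 45% in size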).
The target of assay [29] is Estrogen receptor (Homo sapiens) (UniProt P03372). The assay is described as follows: qHTS assay to identify small molecule agonists of the estrogen receptor alpha (ER-alpha) signaling pathway (AID 743075; calls by dose curve).
Sequence of Estrogen receptor (Homo sapiens) (P03372 whole entry, looked up): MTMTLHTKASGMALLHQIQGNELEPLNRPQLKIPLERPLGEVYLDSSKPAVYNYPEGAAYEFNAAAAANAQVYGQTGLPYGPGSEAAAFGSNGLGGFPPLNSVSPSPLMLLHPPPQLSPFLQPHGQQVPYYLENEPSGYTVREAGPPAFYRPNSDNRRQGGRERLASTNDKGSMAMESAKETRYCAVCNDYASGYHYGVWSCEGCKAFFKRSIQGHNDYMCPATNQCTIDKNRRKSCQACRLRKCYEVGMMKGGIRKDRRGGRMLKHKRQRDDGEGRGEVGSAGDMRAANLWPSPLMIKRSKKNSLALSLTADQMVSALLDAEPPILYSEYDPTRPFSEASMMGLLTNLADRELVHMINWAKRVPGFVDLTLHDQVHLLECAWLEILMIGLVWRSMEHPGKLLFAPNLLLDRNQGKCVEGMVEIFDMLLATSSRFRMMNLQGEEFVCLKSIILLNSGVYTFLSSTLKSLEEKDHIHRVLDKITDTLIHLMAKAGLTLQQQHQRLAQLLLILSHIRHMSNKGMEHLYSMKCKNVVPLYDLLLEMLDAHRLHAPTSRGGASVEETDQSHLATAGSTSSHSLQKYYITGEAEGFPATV
Assay [30] shares this target. The assay is described as follows: qHTS assay to identify small molecule agonists of the estrogen receptor alpha (ER-alpha) signaling pathway using the BG1 cell line (AID 743079). Also: potency is read from the fitted curve at half-maximal effect; nearly all actives have a fitted effect of over 20% in size.
A short description of assay [31]: qHTS assay to identify small molecule antagonists of the estrogen receptor alpha (ER-alpha) signaling pathway using the BG1 cell line (AID 743080; calls by dose curve;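 also: BG1 cells stimulated with 17beta-estradiol alongside compound; series mostly up to about 70 µM; % is scaled to controls: 0 for no effect and ±100 for the full control effect; nearly all actives have a fitted effect of over 25% in size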). The procedure, abridged:
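Luminescence from a 4×ERE-luciferase reporter in BG1-Luc-4E2 cells served as read-out. Cells, pre-cultured 5 days in stripped-serum phenol-red-free medium, were exposed to compound with 17beta-estradiol co-stimulation for 21.5 h at 37 C.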

The nature of assay [32]: qHTS assay to identify small molecule antagonists of the estrogen receptor alpha (ER-alpha) signaling pathway using the BG1 cell line - cell viability counter screen (AID 743081).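 Also: compound given together with 17beta-estradiol as the ER stimulus; series mostly up to about 70 µM; % is scaled to controls: 0 for no effect and ±100 for the full control effect; nearly all actives have a fitted effect of over 45% in size.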
In assay [33] the target is Aromatase (Homo sapiens) (UniProt P11511). The assay is described as follows: qHTS assay to identify aromatase inhibitors (AID 743083).
Sequence of Aromatase (Homo sapiens) (P11511 whole entry, looked up): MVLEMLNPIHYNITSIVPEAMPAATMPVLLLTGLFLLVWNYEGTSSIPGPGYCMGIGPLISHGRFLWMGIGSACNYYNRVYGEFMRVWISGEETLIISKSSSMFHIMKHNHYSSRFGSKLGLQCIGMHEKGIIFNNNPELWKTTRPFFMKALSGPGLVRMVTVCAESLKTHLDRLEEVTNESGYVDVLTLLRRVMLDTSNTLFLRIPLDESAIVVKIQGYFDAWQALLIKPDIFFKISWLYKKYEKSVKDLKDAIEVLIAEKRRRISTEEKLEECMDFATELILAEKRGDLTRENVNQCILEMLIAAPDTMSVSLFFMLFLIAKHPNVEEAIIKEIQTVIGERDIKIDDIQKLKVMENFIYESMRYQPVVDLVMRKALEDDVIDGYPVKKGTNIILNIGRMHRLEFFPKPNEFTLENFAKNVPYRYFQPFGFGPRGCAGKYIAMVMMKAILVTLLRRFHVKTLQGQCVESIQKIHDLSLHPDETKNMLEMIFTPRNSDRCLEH
A short description of assay [34]: qHTS assay to identify aromatase inhibitors - cell viability counter screen (AID 743084).
In assay [35] the target is Aryl hydrocarbon receptor (Homo sapiens) (UniProt P35869). The experiment in a line: qHTS assay to identify small molecule that activate the aryl hydrocarbon receptor (AhR) signaling pathway (AID 743085). In outline:
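Luminescence (ONE-Glo) from a dioxin-responsive-element luciferase reporter in HG2L7.5c1 HepG2 cells after 24 hr compound exposure at 37C; viability measured by CellTiter-Fluor fluorescence beforehand.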

Assay [36] is described as follows: qHTS assay to identify small molecule that activate the aryl hydrocarbon receptor (AhR) signaling pathway - cell viability counter screen (AID 743086). In outline: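 Cytotoxicity counter screen: CellTiter-Fluor signal (30 min, 37 C) in 4000 HepG2 cells/well carrying the DRE-luciferase reporter, following 24 h compound exposure at 37 C.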
Assay [37] addresses Peroxisome proliferator-activated receptor gamma (Homo sapiens) (UniProt P37231). The assay is described as follows: qHTS assay to identify small molecule agonists of the peroxisome proliferator-activated receptor gamma (PPARg) signaling pathway (AID 743094; active = well fitted activation curve with a large enough effect in the signal ratio in the repeat runs, not every such curve was filed as active; the % refers to the signal ratio). In outline: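 Cell-based bla reporter, HEK293H background, PPARg-driven UAS. Pre-incubation 5 h, 37C, 5% CO2. Compound 17 h, 37C. Substrate 1 h RT; fluorescence.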

The nature of assay [38]: qHTS assay to identify small molecule phospholipidosis (PLD) inducers (AID 1259344; active = well fitted curve in the direction sought with a large enough effect; an effect the other way counts as inactive or inconclusive). In outline: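 Phospholipid accumulation was scored by imaging: fixed, Hoechst-counterstained HepG2 cells stained with LipidTOX Red after 24 h compound exposure at 37 C. Read-outs were pit count and pit intensity per well or per cell, with amiodarone and DMSO controls.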
The target of assay [39] is Nuclear receptor subfamily 1 group I member 2 (Rattus norvegicus) (UniProt Q9R1A7). The assay is described as follows: Rat pregnane X receptor (rPXR) activation by small molecules, qHTS assay (AID 1346983). Conditions: rPXR luciferase reporter cells, One-Glo luminescence, 24 h; max activation: hits give high values. In outline:
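Luminescent readout (One-Glo luciferase, 30 min room temperature) followed 24 hr compound treatment at 37 C of rPXR cells plated 2,000 per well and preincubated 5hr; qHTS format with compounds delivered in DMSO.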

Sequence of Nuclear receptor subfamily 1 group I member 2 (Rattus norvegicus) (Q9R1A7 whole entry, looked up): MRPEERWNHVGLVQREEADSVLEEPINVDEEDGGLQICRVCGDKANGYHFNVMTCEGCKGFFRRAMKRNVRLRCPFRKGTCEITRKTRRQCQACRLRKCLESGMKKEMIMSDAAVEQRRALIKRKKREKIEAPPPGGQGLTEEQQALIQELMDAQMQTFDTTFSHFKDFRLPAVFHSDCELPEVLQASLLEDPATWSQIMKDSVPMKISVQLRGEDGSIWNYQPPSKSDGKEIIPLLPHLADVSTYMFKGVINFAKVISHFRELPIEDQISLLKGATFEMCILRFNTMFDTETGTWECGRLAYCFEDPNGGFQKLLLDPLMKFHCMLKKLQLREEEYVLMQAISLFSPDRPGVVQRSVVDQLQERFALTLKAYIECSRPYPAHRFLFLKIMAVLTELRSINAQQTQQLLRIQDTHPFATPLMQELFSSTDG
Sequence of Peroxisome proliferator-activated receptor gamma (Homo sapiens) (P37231 whole entry, looked up): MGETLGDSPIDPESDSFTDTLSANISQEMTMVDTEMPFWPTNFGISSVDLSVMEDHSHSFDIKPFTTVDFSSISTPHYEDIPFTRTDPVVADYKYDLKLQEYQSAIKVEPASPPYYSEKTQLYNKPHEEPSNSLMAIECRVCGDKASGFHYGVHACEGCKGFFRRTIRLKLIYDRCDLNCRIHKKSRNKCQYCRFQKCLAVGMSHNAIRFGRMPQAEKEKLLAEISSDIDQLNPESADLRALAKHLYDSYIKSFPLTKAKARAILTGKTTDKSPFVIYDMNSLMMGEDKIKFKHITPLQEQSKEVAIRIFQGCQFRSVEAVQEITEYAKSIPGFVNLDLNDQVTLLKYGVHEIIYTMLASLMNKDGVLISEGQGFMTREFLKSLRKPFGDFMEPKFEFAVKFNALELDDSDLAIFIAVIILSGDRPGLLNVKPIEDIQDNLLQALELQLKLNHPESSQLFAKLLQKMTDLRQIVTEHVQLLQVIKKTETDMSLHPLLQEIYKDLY
Sequence of Aryl hydrocarbon receptor (Homo sapiens) (P35869 whole entry, looked up): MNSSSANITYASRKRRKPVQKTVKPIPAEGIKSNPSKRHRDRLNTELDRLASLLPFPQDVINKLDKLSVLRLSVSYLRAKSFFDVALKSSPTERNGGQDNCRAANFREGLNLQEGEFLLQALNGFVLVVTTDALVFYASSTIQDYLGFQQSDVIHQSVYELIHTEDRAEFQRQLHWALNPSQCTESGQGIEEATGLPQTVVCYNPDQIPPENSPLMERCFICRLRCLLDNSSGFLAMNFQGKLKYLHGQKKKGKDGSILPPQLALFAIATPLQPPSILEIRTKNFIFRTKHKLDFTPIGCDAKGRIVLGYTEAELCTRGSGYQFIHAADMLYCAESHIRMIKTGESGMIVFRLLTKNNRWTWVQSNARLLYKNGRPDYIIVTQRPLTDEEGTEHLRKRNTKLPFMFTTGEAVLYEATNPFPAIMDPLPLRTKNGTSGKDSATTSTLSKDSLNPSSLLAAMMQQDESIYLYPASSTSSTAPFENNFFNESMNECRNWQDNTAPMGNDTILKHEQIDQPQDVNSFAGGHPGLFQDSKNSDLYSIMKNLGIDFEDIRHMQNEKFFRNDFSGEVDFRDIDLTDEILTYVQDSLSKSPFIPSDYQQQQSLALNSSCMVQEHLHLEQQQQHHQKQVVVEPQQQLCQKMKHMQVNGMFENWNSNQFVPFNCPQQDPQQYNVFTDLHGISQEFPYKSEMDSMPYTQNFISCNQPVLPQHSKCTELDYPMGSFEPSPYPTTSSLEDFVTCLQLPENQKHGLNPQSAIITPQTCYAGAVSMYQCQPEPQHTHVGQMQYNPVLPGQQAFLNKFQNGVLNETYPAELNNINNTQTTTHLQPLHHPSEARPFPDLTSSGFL

As for `CC(=O)[C@H]1CCC2C3CC[C@H]4C[C@H](O)CC[C@]4(C)C3CC[C@@]21C` (some centres undefined), the Potency entry in assay [1], in [2], in [3], in assay [4] and in assay [5] was “inactive” each time.
With `c1ccc(C2(c3ccccc3)CC2C2=NCCN2)cc1` (centres undefined), the Potency entry in assay [6], in assay [7], in assay [9], in [10], in [12] and in assay [13] was “inactive” in each case. The Potency entry in assay [16], in [17], in assay [18], in assay [19], in [20] and in assay [21] was “inactive” throughout. Besides, the Potency result in assay [22], in assay [23], in assay [24], in assay [25], in assay [26] and in assay [27] was “inactive” in each case. Besides, the Potency result in assay [28], in assay [29], in [31], in assay [32], in assay [33] and in assay [34] was “inactive” each time. Moreover, the Potency entry in assay [35], in [36], in assay [37], in [1], in assay [2] and in assay [3] was “inactive” throughout. Also, the Potency entry in [4], in assay [5] and in [38] was “inactive” in each case. For the same compound, the result in assay [8], in [11], in assay [14] and in assay [15] was inactive. In assay [30], the Potency was 0.7 nM (active). Moreover, the max activation in [39] is -1.58%.
As for `O=C1CCCN1CC#CCN1CCCC1`, the Potency entry in assay [1], in [2], in assay [3], in assay [4] and in assay [5] was “inactive” in each case.
